Compound activity from PubChem.
This is a sample that favours compounds with a hit; in the whole collection about 5.7% have one here.
Cdc25B inh – inhibitors of Cdc25B phosphatase catalytic domain, primary screen, biochemical, OMFP fluorescence | inhibition, %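 (compounds tested at 10 µM final in the well)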 | recombinant Cdc25B, OMFP fluorescence Ex485/Em525 | M-phase inducer phosphatase 2 (Homo sapiens), P30305 | AID 368, 2006 | 0.1% of 65,000 active; in the data active means inhibition above about 50%
Target sequence (P30305 whole entry, looked up, the tested form may be a part): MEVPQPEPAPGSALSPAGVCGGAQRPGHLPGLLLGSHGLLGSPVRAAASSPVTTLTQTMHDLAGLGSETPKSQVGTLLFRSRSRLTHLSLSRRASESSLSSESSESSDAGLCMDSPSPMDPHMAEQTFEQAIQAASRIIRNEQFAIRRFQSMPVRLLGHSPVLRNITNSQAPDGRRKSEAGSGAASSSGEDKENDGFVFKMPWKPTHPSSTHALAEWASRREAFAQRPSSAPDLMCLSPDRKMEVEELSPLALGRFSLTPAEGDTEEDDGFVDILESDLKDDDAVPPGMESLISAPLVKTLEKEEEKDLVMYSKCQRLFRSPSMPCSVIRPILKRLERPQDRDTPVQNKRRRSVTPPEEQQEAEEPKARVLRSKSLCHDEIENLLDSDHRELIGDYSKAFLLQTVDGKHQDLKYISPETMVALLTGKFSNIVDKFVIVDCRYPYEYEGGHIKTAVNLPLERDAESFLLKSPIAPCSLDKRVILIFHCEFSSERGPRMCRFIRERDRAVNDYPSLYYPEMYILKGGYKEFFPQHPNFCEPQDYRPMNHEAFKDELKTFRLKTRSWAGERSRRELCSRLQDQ
DUSP1 inh – MKP-1 phosphatase inhibitors, primary screen, biochemical, in vitro; recombinant MKP-1, OMFP hydrolysis fluorescence; inhibition, %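 (compounds tested at a single concentration somewhere between 10 and 100 µM)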; 0.15% of 65,000 active;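 active means inhibition above about 50%, limit read from the data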;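 further: 0% = DMSO max control wells and 100% = wells with enzyme stopped by NaOH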
Abs 340nm – compound light absorbance at 340 nm, profiling panel, artefact control, biochemical, MLSMR library, data from PS, PMK, MK assays; fold change at 10 µM; 65,000 tested, under 10 active; compound absorbance at 340 nm, fold over control;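 active means at 10 µM dose, initial 340 nm absorbance at least 2 fold that of control wells; inactive means change under 2 fold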;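 further: initial absorbance extrapolated from kinetic A340 decline of NADH oxidation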
NADH enzymes – inhibitors of PK/LDH coupling enzymes, profiling panel, artefact control, biochemical, MLSMR library; coupled PK/LDH NADH assays, four targets; AID 774, 2007; IC50, µM (highest dose often 10 µM), without a hit: at the top dose inhibition; 0.02% of 65,000 active;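 active means single-dose screening hits from any of four coupled enzyme assays that gave an IC50 when retested across doses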;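 further: the DPM-DC format reads NADH fluorescence rather than 340 nm absorbance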
Hsp90 inh – tumor Hsp90 inhibitors, primary screen, cell lysate, fluorescence polarization, NCI-N417 lysate. Cy3B-geldanamycin FP displacement. inhibition, % at 30 µM. 0.35% of 64,000 active. AID 429, 2006;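 active means inhibition above 50%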;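 further: 0% = tracer plus lysate wells and 100% = tracer alone without lysate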
Autofluor 339 – intrinsic fluorescence of library compounds, ex339/em460 – biochemical, MLSMR library, data from DPM-DC assay, artefact control, profiling panel | AID 709, 2007 | compound autofluorescence, ex339/em460 nm, NADH buffer; hits give high values; 1 = no-compound wells, NADH background | 5.5% of 65,000 active | fluorescence fold increase at 10 µM;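 active means at 10 µM, mean starting fluorescence two-fold or more over control wells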;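 further: signal is the first read of a kinetic run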
* hit, by the source's call; . = no result given.

SMILES | Cdc25B inh | DUSP1 inh | Abs 340nm | NADH enzymes | Hsp90 inh | Autofluor 339
NC(Cn1oc(=O)[nH]c1=O)C(=O)O (stereo not drawn) | . | . | . | . | 41.0 | .
Cc1cc(OCC(=O)O)c2c3c(c(=O)oc2c1)CCCC3 | -7.8 | -7.1 | 1.02 | 3.0% | 3.8 | 2.45*
CC(C)(C)n1c(O)c(C=Nc2ccc3c(c2)CCC3)c(=O)[nH]c1=O | -1.6 | 17.3 | 1.14 | 12.0% | -1.9 | 2.07*
O=C(CN1CCOCC1)c1ccc2cc[nH]c2c1 | -12.1 | -5.8 | 1.09 | 4.0% | -4.0 | 2.14*
O=C(Cc1ccc(Cl)c(Cl)c1)N1CCCCC1CN1CCCC1 (stereo not drawn) | . | . | . | . | -3.5 | .
COc1ccc(Cn2c(N)c(C(=O)NCc3ccco3)c3nc4ccccc4nc32)cc1OC | 8.1 | 34.1 | 1.02 | 7.0% | -20.9 | 3.66*
CN1CC=C2C(C#N)=C(N)C(C#N)(C#N)C(c3ccncc3)C2C1 (stereo not drawn) | -13.9 | -2.5 | 1.07 | 4.0% | 10.3 | 2.01*
CCOC(=O)c1c(-c2ccc(OC)cc2)oc2ccc(OC(=O)N(C)C)cc12 | -1.9 | 11.1 | 1.08 | 6.0% | 0.1 | 3.78*
O=C(CN1C(=O)CN=C(c2ccccc2)c2ccccc21)NCc1ccco1 | 15.1 | -0.3 | 1.01 | 3.0% | -3.3 | 1
CC(C)OC(=O)c1c(N)n(Cc2ccco2)c2nc3ccccc3nc12 | 15.6 | -15.7 | 1.09 | 16.0% | -3.2 | 2.28*
COc1ccccc1OCCCn1cc(C(=O)c2ccco2)c2ccccc21 | -0.5 | -0.7 | 1.03 | 11.0% | -3.1 | 1.04
CC[C@@H](CO)NC(=O)[C@@H]1C=C2c3cccc4[nH]cc(c34)C[C@H]2N(C)C1 | . | . | . | . | 8.2 | .
COCCCn1c(N)c(C(=O)OCCOC)c2nc3ccccc3nc21 | 0.5 | 10.5 | 1.1 | 13.0% | -5.2 | 3.84*
Cc1cc(OCC(=O)Nc2cc(C)nn2-c2ccccn2)c2c3c(c(=O)oc2c1)CCC3 | 6.7 | -4.9 | 1.04 | 9.0% | -3.6 | 1.92
Nc1ncnc2c1ncn2[C@@H]1O[C@H](COP(=O)(O)CP(=O)(O)OP(=O)(O)O)[C@H](O)C1O (stereo partly drawn) | . | . | . | . | 1.0 | .
CCOC(=O)c1cc2c(cn1)[nH]c1ccccc12 | -24.1 | 0.0 | 0.98 | 6.0% | -6.0 | 2.16*
C[C@H]1CCC[C@H](O)CCCCCc2cc(O)cc(O)c2C(=O)O1 | -9.7 | 10.5 | 0.99 | 4.0% | 87.3* | 1.11
NC1CC1c1ccccc1 (stereo not drawn) | . | . | . | . | 0.4 | .
Cc1nn(Cc2ccccc2Cl)c(Cl)c1C(=O)OCC(=O)NCc1ccco1 | 1.9 | 7.4 | 0.99 | 1.0% | 0.1 | 1.06
CCOC(=O)c1c(N)n(CCCOC(=O)c2ccco2)c2nc3ccccc3nc12 | 5.7 | -6.3 | 1.11 | 11.0% | -1.5 | 4.01*
NC1CCc2cc(O)c(O)cc2C1 (stereo not drawn) | . | . | . | . | 52.9* | .
CC(=O)OCC1=C(C(=O)[O-])N2C(=O)[C@@H](NC(=O)CCC[C@@H](N)C(=O)[O-])[C@H]2SC1.[Zn+2] | . | . | . | . | -0.8 | .
CCOC(=O)c1c(C)n(CCN2CCN(C)CC2)c2ccc(OC)cc12 | -15.1 | 12.3 | 1.05 | 1.0% | 0.9 | 1.11
Cc1cc(OCC(=O)Nc2c(C)n(C)n(-c3ccccc3)c2=O)c2c3c(c(=O)oc2c1)CCC3 | 3.1 | 8.8 | 1.1 | 7.0% | -5.8 | 2.14*
COc1ccc(C(=O)CN2CCOCC2)cc1F | 1.4 | -14.3 | 1.01 | 5.0% | -1.0 | 1.07
SMILES | Cdc25B inh | DUSP1 inh | Abs 340nm | NADH enzymes | Hsp90 inh | Autofluor 339
O=C(O)[C@@H]1CCN1 | . | . | . | . | -4.2 | .
NC(CP(=O)(O)O)C(=O)O (stereo not drawn) | . | . | . | . | 0.9 | .
Oc1ccc2c3c1O[C@H]1[C@@H](O)CC[C@@]4(O)C(C2)N(CC2CCC2)CCC314 (stereo partly drawn) | . | . | . | . | -0.7 | .
COc1ccc(C2=NCC(=O)N(CC(=O)NCc3ccco3)c3sc4c(c32)CCCC4)cc1OC | 56.3* | 2.5 | 1 | 5.0% | -0.1 | 1.01
CCCOC(=O)COc1cc(C)cc2oc(=O)c3c(c12)CCC3 | -8.3 | 8.7 | 1.03 | 6.0% | -0.9 | 2.22*
COC(=O)c1ccc(COc2cc(C)cc3oc(=O)c4c(c23)CCCC4)o1 | 0.4 | 1.8 | 1.02 | 2.0% | -3.8 | 1.3
CC[C@@H](CO)NC(=O)[C@@H]1C=C2c3cccc4c3c(cn4C)C[C@H]2N(C)C1 | -6.5 | -14.2 | 1 | 4.0% | 6.3 | 2.46*
CCCNC(=O)c1c(N)n(Cc2ccc3c(c2)OCO3)c2nc3ccccc3nc12 | 5.0 | 8.6 | 0.99 | 3.0% | -14.9 | 2.15*
COCCCNC(=O)c1c(NC(=O)c2ccco2)n(Cc2ccccc2)c2nc3ccccc3nc12 | 5.1 | 6.9 | 1.1 | 9.0% | 1.9 | 3.82*
Nc1c(C(=O)NCc2ccco2)c2nc3ccccc3nc2n1CCN1CCCCC1 | 3.8 | 22.8 | 1.05 | 3.0% | -51.2 | 2.29*
NC(CCCCCP(=O)(O)O)C(=O)O (stereo not drawn) | . | . | . | . | 1.5 | .
COCCOC(=O)c1c(N)n(Cc2ccco2)c2nc3ccccc3nc12 | 26.7 | -19.8 | 1.05 | 9.0% | -2.1 | 2.33*
C=CCN1C[C@@H](C)N([C@H](c2ccc(C(=O)N(CC)CC)cc2)c2cccc(OC)c2)C[C@@H]1C | . | . | . | . | -2.4 | .
CCOC(=O)c1c(N)n(Cc2ccc(OC)cc2)c2nc3ccccc3nc12 | -1.1 | 14.2 | 1 | 5.0% | -4.0 | 3.89*
CCOC(=O)c1c(C)n(Cc2ccco2)c2ccc(OC)cc12 | -5.7 | 9.5 | 1.08 | 0.0% | -2.0 | 1.13
NC(N)=NOCC[C@H](N)C(=O)O | . | . | . | . | 1.5 | .
COC(=O)c1c(N)n(Cc2ccc(OC)cc2)c2nc3ccccc3nc12 | -0.5 | 13.5 | 1.05 | 3.0% | -5.2 | 3.71*
COc1ccc2c(c[n+](C)c3c4cc5c(cc4ccc23)OCO5)c1OC | . | . | . | . | 13.9 | .
C=C(C)[C@H]1Cc2c(ccc3c2O[C@@H]2COc4cc(OC)c(OC)cc4[C@@H]2C3=O)O1 | . | . | . | . | 1.5 | .
COCCOC(=O)c1c(N)n(Cc2ccc(OC)cc2)c2nc3ccccc3nc12 | -6.2 | 41.7 | 1.08 | 9.0% | -8.6 | 3.89*
CS(=N)(=O)CC[C@H](N)C(=O)O (stereo partly drawn) | . | . | . | . | -6.2 | .
